# Hits are enriched below; roughly 4.6% of the tested compounds scored in any of these assays.
# UCHL1 block = blocks human UCHL1 ubiquitin-rhodamine cleavage; P09936; purified UCHL1, Ub-rhodamine cleavage fluorescence; inhibition, % at 20 µM; actives 0.2% (n = 47,000); AID 1645859
# USP8 block = human USP8 deubiquitinase inhibition; P40818; AID 1645853; inhibition, % at 20 µM; actives 4.2% (n = 47,000); purified USP8, Ub-rhodamine cleavage fluorescence, 30 min
# USP7 inh = blocks human USP7 ubiquitin-rhodamine cleavage. actives 0.3% (n = 47,000). Q93009. inhibition, % at 20 µM. purified USP7, Ub-rhodamine cleavage fluorescence
# USP10 block = inhibitors of human USP10 deubiquitinase | Q14694 | purified USP10, Ub-rhodamine fluorescence, 60 min | inhibition, % at 20 µM | actives 1.1% (n = 47,000)
# Hits are given with their value; i = inactive; nt = no result shown. No stated cut-off is given here; in the data, active means inhibition above about 30%; inactive means the rest.
SMILES,UCHL1 block,USP8 block,USP7 inh,USP10 block
O=C(Nc1nc(-c2cccnc2)cs1)NC1CCCCC1,i,i,i,i
CCC(C)NC(=O)c1c(O)c2cccc3c2n(c1=O)CC3 (stereo not drawn),i,53,i,i
CCNC(=O)c1ccc(N2CCNCC2)c(NS(=O)(=O)c2cc(C)ccc2C)c1,i,36,i,i
Cc1nc(-c2cccc(-c3noc(-c4ccncc4)n3)c2)cs1,i,i,i,i
COCCN1C(=O)c2ccccc2C(C(=O)Nc2ccccn2)C12CCCCC2 (stereo not drawn),i,i,i,i
CCOC(=O)N1CCN(C(=O)c2ccc(NCc3ccc(F)cc3)c(S(=O)(=O)Nc3cccc(C(F)(F)F)c3)c2)CC1,i,i,i,56
Cc1cccc(Nc2nc(C)c(C(=O)NCc3cccnc3)s2)n1,i,i,i,i
O=c1[nH]c(C2CCN(S(=O)(=O)c3ccc(S(=O)(=O)N4CCOCC4)cc3)CC2)nc2c1nnn2Cc1cccc(F)c1,i,i,i,i
COc1ccc2ncc(S(=O)(=O)c3ccccc3)c(N3CCCCCC3)c2c1,i,i,i,i
O=C(NC1CCN(Cc2ccccc2)CC1)c1cc(-c2cccnc2)n[nH]1,i,i,i,i
CCn1cc(C(=O)NCc2cccnc2)c(=O)c2cc(S(=O)(=O)N3CCCCC3)ccc21,i,i,i,i
CC(C)Cn1c(=O)c2nscc2n(CC(=O)Nc2ccc(F)cc2F)c1=O,i,36.0,i,i
CCN(CC)c1nc(C(=O)N2CCCCC2)nc2nc(C)cc(C)c12,i,i,i,i
COc1ccc(-c2nc(-c3cn(-c4ccccc4)nn3)no2)c(OC)c1,i,38,i,i
CCOc1ccccc1NC(=O)C1CC(=O)Nc2nc3ccccc3n21 (stereo not drawn),i,39,i,i
CCSc1ncc2c(=O)n(C(CC)C(=O)N(CC)Cc3ccccc3)cnc2n1 (stereo not drawn),i,i,i,i
COc1cccc(NC(=O)C2CC(=O)Nc3nc(SCc4ccccc4)nn32)c1 (stereo not drawn),i,i,i,i
O=C(Oc1ccccc1)C1CCN(S(=O)(=O)c2ccc3c(c2)OCCCO3)CC1,i,i,i,i
O=C(Nc1nc2c(ccc3ccccc32)s1)c1cccc(Br)c1,i,36,i,i
O=C(c1cc2cc(Cl)ccc2o1)N1CCC1,i,i,i,i
O=C(Nc1nc(-c2ccccc2)ns1)c1ccc(F)cc1,i,i,i,i
Cc1ccccc1NC(=O)Cn1c(C)ncc(C(=O)NC2CC2)c1=O,i,i,i,i
O=C(Nc1cccc2ccccc12)N1CCC(c2nc3c(nnn3Cc3ccc(F)cc3)c(=O)[nH]2)CC1,i,97,i,i
O=C1CN(C(=O)COc2cccc3ccccc23)c2ccccc2N1,i,84,i,i
COc1ccc(C2c3[nH]c4ccccc4c3C[C@H]3C(=O)N(c4ccccc4C(=O)NCC4CCCO4)C(=O)N23)cc1 (stereo partly drawn),i,i,i,i
SMILES,UCHL1 block,USP8 block,USP7 inh,USP10 block
COc1ccc(C)cc1NC(=O)C(NS(=O)(=O)c1ccc2c(c1)CCN2C(C)=O)C(C)C (stereo not drawn),i,i,i,i
COc1ccccc1CN(CCCn1ccnc1)CC1CCOC1 (stereo not drawn),i,36,i,i
Cc1cc(C(=O)N2CCN(c3ccnc(N4CCN(C(C)C)CC4)n3)CC2)nn1C,i,i,i,i
COCCN(C(=O)C1CC1)c1nc(-c2ccccc2)cs1,i,31,i,i
OC(c1ccc2c(c1)OCO2)c1ncc(-c2ccc3ccccc3c2)[nH]1 (stereo not drawn),i,40,i,i
O=S(=O)(O)c1cc2cc3ccccc3cc2[nH]1,i,87,i,i
O=C(NCc1ccc2c(c1)OCO2)c1cc2c(s1)CCC2,38,79,i,47
CC(C)N1CCN(C(=O)CN2CCC3(CCC2=O)NC(=O)c2ccccc2N3)CC1 (stereo not drawn),i,32,i,i
COc1ccccc1-c1nc(-c2cn(-c3ccccc3)nn2)no1,i,i,i,i
COc1ccc(-c2cc3nc([C@H](C)NC(=O)COc4cccc(F)c4)nn3cn2)cc1,i,i,i,i
O=C1CC(c2ccc(C(F)(F)F)cc2)c2c(nc(-c3ccccc3)[nH]c2=O)N1 (stereo not drawn),i,65,i,i
Cc1cnc(NC(=O)c2cc3cc(Cl)ccc3o2)s1,i,46.1,i,i
Cc1cccc(NC(=O)C(=O)NCC(c2cccnc2)N2CCc3ccccc3C2)c1 (stereo not drawn),i,61,i,i
COc1ccc(C2CC(=O)Nc3nc(-c4ccccc4)[nH]c(=O)c32)cc1OC (stereo not drawn),i,i,i,i
O=C(COc1ccc(Cl)cc1)Nc1noc(-c2ccccc2)n1,i,88.0,i,49.7
Cc1cc(O)cc2oc3cc(O)cc(O)c3c(=O)c12,i,i,i,i
Cc1c(Cl)cccc1NC(=O)Cn1cc(C(=O)C2CC2)c2ccccc21,i,86,36,49
O=C(COc1ncnc2sccc12)Nc1ccc2c(c1)OCCO2,i,i,i,i
Cc1ccc(C(=O)O)cc1NC(=O)C(Sc1cccc(NC(=O)c2ccccc2C)c1)c1ccccc1 (stereo not drawn),i,i,i,37
Cc1nc(-c2ccccc2)nc2c1CC(=O)N2Cc1cccnc1,i,52,i,i
CCc1noc(-c2ccn3c(CC(=O)Nc4ccccc4)nnc3c2)n1,i,i,i,i
Cc1c(-c2nnnn2-c2ccc(Br)cc2)cnc2ccccc12,i,i,i,i
CCN(c1ccccc1)S(=O)(=O)c1ccc2[nH]cc(C(=O)NCc3cccnc3)c(=O)c2c1,i,38,i,i
CCOC(=O)c1cc2c(ccn2C)n1CC(=O)N1CCN(C(=O)c2ccco2)CC1,i,37,i,i
O=C(COC(=O)C1(c2ccc(Cl)cc2)CCCC1)Nc1ccc2c(c1)OCO2,i,36,i,i
SMILES,UCHL1 block,USP8 block,USP7 inh,USP10 block
O=C(CCn1c(=O)c2ccccc2n(CC(=O)N2CCN(c3ccccc3)CC2)c1=O)NC1CCN(Cc2ccccc2)CC1,i,i,i,i
Cc1cccc(C(=O)Nc2ccc(Sc3ccccc3Cl)cc2)c1,i,i,i,i
COc1ccccc1-c1noc(-c2nn(-c3ccc(C)c(C)c3)ccc2=O)n1,i,i,i,i
CCCCOc1ccccc1C(=O)Nc1ccc(OCC)c2ncccc12,i,44,i,i
CN1CCCC12Cc1ccccc1CN(C(=O)c1ccccc1)C2 (stereo not drawn),i,i,i,i
Cc1ccc(NC(=O)c2cc3c(s2)CCC3)cc1,i,49,i,i
Cc1cc(C)nc(-n2nc(C)cc2NC(=O)c2c(F)cccc2F)n1,i,i,i,i
CCc1ccc(NC(=O)C2CCc3nc(N4CCN(C(C)=O)CC4)sc3C2)cc1 (stereo not drawn),i,i,i,i
Cc1ccc(NC(=O)CCc2nc3sc4c(c3c(=O)[nH]2)CCCC4)cc1F,i,i,i,i
COc1ccc(CCNCc2cc3c(C)nn(-c4ccccc4)c3[nH]c2=O)cc1OC,i,i,i,i
COc1ccc(-c2cc(C(=O)N(Cc3ccco3)C3CCS(=O)(=O)C3)no2)cc1 (stereo not drawn),i,i,i,i
COc1cc2c(C#N)c(OC)nc3c2c(n1)NC(C)(c1ccc(Br)cc1)N3 (stereo not drawn),i,85,i,i
O=C(Nc1ccc(-c2nccs2)cc1)c1ccccc1Cl,i,i,i,i
Cc1cc(C)c(NC(=O)Cn2c(SCc3cccc(F)c3)nc3cccnc32)c(C)c1,i,57,i,i

# Assay outcomes: PubChem BioAssay, Buhrlage Lab, Dana-Farber Cancer Institute and Novartis Institutes for BioMedical Research (Cambridge, Mass)
